Experimental data taken from PubChem BioAssay (NCI).
This is part of a sample that, as a whole, favours compounds with a hit. Of some 83,000 tested, about 20% had one in any assay.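 Percent growth is the endpoint: 0 to 100 indicates growth inhibition (40 means 60% inhibition), 0 means no net growth, and negative values indicate cell death.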 Unmarked numbers belong to inactive results. Calls of active or inactive are those of the source. How the source made its calls: active means growth percent below 10; inactive means the rest.

test system: U251 CNS; experiment: NCI-60 one-dose screen, 48 h (100 = growth as untreated, 0 = no growth, -100 = all killed); settings: 10 µM unless noted

SMILES | growth
COc1cc(-c2nc(SCCC(C)C)nc(Nc3ccccc3Cl)c2C#N)cc(OC)c1OC | 106%
CCN(C(=O)N1CCN(c2cc3c(cc2F)c(=O)c(C(=O)O)cn3C2CC2)CC1)c1nc(-c2ccc(Cl)cc2)cs1 | 15.1%
Fc1ccc2[nH]cc(-c3nonc3-c3c[nH]c4ccc(Br)cc34)c2c1 | 13.6%
N#Cc1cccc(F)c1 | 110%
Cc1cnc(C(=O)NNc2nc3sc4c(c3c(=O)n2C)C(C)CCC4)cn1 (centres undefined) | -33.3% (active)
O=C(O)[C@@H]1c2ccccc2-c2ccccc2[C@H]1C(=O)O | 106%
CN[C@]12CC3(C=CC(=O)C=C3)O[C@@]1(Cc1ccc(OC)cc1)N(C)C(=O)N2 | 10.9%
Cc1ccccc1/C=C1\CN(C(=O)OC(C)(C)C)C/C(=C\c2ccccc2C)C1=O | 0.0873% (active)
CCc1n(Cc2ccc3ccccc3c2)cc[n+]1Cc1ccc2ccccc2c1 | 4.23% (active)
CCCCCCCCn1ccc2cc(NC(=O)CN3CCN(c4nc(C)cc(Cl)n4)CC3)ccc21 | 92.8%
COc1ccc(-c2nc3c(c(-c4ccccc4)nn3-c3ccccc3)c(-c3ccc(N4CCOCC4)cc3)c2C#N)cc1 | 84.8%
CCC(=C(c1ccc(OCCN2CCCC2)cc1)c1ccc(OCCN2CCCC2)cc1)c1ccc(Cl)cc1 | -77.4% (active)
CCOC(=O)Cn1c(O)c(N=Nc2ccc(S(N)(=O)=O)cc2)c2cc(Br)ccc21 | 86.2%
C=C1C(=O)O[C@H]2[C@H]1CC/C(COC(=O)CCSCCC(=O)OC/C1=C/CC[C@@]3(C)O[C@H]3[C@H]3OC(=O)C(=C)[C@@H]3CC1)=C\CC[C@@]1(C)O[C@@H]21 | 6.76% (active)
COC(C(=O)[C@@H](O)[C@@H](C)O)[C@@H]1Cc2cc3cc(O[C@H]4C[C@@H](O[C@H]5C[C@@H](O)[C@H](O)C(C)O5)[C@H](O)C(C)O4)c(C)c(O)c3c(O)c2C(=O)[C@H]1O[C@H]1C[C@@H](O[C@H]2C[C@@H](O[C@H]3C[C@@H](O)[C@H](OC)C(C)O3)[C@@H](O)C(C)O2)[C@H](O)C(C)O1 (some centres undefined) | 2.99% (active)
COC(=O)CNC(=O)[C@H](Cc1ccccc1)NCc1ccncc1 | 92.3%
O=C(O)c1[nH]c(=O)[nH]c(=O)c1[N+](=O)[O-] | 104%
Cc1nnc(NC(=O)c2nc(S(=O)(=O)Cc3ccc(F)cc3)ncc2Cl)s1 | 62.2%
O=C1Nc2ccc(Br)cc2/C1=N/c1n[nH]c(=S)s1 | 96.2%
N#CC1=C(c2ccc(Cl)cc2)Nc2c(c(-c3ccc(Cl)cc3)nn2-c2ccccc2)C12C(=O)Nc1ccc(Cl)cc12 (centres undefined) | 25.3%
O=C1CNC(c2ccccc2)C(c2ccccc2)N1 (centres undefined) | 97.5%
CN1CCN(Cc2ccc3c(NNC(=O)c4ccccc4)nc4cc(F)ccc4n23)CC1 | 12.2%
CC(C)=NNc1ccccn1 | 39.6%
Cc1ccc(/C=N/Nc2nc(Nc3ccccc3)nc(-n3nc(C)cc3C)n2)cc1 | 33.8%
